# Screens deposited in PubChem BioAssay by The Scripps Research Institute Molecular Screening Center.
# The list is not random: actives were taken first. Their share in the collection is about 3.5%.
# TEAD-YAP block – TEAD-YAP interaction inhibition, primary screen, TEAD-YAP interaction inhibitor project, luminescence, HEK-TIYL cells; TEAD-Gal4/YAP UAS-luciferase luminescence; inhibition, % at 9.12 µM; 640,000 tested, 1.4% active; in the data active = inhibition above about 32%;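 also: 0% = median of test compound wells and 100% = reference inhibitor wells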
# GPR151 ag – activators of human GPR151, primary screen, cell-based, PathHunter beta-arrestin, luminescence | PathHunter beta-arrestin GPR151 cells | activation, % at 11.2 µM | 650,000 tested, 1% active; in the data active = activation above about 4.9%;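 also: 0% = median of compound wells and 100% = cells with positive control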
# MITF primary – MITF inhibitors, primary screen, biochemical, AlphaScreen, human; Microphthalmia-associated transcription factor (Homo sapiens), O75030; AlphaScreen MITF homodimerization, bead proximity signal; inhibition, % at 2.6 µM; 650,000 tested, 0.91% active; AID 1259374, 2018; in the data active = inhibition above about 50%;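 also: 0% = vehicle wells with protein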
# FBW7 act – FBW7 E3 ligase activators, primary screen, biochemical, AlphaScreen, human; AlphaScreen FBW7–phospho-cyclin E peptide binding, activator screen; F-box/WD repeat-containing protein 7 (Homo sapiens), Q969H0; AID 1259310, 2017; normalized activity (activation), % at 26.1 µM; 650,000 tested, 0.13% active; in the data active = normalized activity above about 1.9%;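 also: purified mutant Fbw7 with reduced substrate affinity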
# Target sequence (Q969H0 whole entry, looked up): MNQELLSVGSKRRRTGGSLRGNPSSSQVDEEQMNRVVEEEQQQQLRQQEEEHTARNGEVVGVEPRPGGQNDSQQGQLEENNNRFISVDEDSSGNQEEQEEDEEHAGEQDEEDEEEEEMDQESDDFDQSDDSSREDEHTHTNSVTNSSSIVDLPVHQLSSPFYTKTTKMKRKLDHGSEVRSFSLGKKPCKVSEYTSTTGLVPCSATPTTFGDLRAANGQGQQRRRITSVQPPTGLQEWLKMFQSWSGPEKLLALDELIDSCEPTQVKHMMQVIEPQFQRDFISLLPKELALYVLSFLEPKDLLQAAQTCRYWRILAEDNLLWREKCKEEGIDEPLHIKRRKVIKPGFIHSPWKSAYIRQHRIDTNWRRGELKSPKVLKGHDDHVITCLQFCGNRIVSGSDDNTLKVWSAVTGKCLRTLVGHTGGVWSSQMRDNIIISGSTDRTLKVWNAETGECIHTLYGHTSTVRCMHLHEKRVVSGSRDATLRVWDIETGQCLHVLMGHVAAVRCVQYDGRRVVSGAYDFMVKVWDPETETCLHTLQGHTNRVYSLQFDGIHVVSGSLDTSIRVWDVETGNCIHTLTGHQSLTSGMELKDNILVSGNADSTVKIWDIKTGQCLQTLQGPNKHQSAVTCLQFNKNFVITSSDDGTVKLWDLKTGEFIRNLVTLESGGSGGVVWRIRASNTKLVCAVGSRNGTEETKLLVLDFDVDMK
# Numbers without * were called inactive; ! = not active in a repeat.
SMILES,TEAD-YAP block,GPR151 ag,MITF primary,FBW7 act
COc1ccc(N(C)C2=NS(=O)(=O)c3ccccc32)cc1,45*,0,4,0
CCOC(=O)c1[nH]c(C)c(C(=O)c2ccc(Cl)cc2)c1C,40*,2,13,0
Cc1ccc(C2=NS(=O)(=O)N(C)C(C(=O)NCC(C)C)=C2)cc1,0,2,4,0
Cc1cccc(-n2ncc3c(N4CCOCC4)ncnc32)c1,93*,-7,-1,0
CC1=CC(C)(C)N2C(=O)C(=O)c3cc(OC(=O)COc4ccccc4)cc1c32,62*,-1,10,0
COc1ccc(CNC(=O)C2CCCN2S(=O)(=O)c2cccc3cccnc23)cc1 (configuration not stated),-40,1,0,0
O=C(Nc1nnc(-c2ccc3c(c2)OCCO3)o1)c1ccccc1Oc1ccccc1,9,-1,1,0
N#CC(Cl)CNS(=O)(=O)c1ccc(Cl)cc1 (configuration not stated),47*,-2,-1,0
O=C(N/N=C/c1ccccc1)C(=O)Nc1ccccc1OC(F)(F)C(F)F,4,-1,14,0
O=C(NCCCN1CCCC1=O)c1cc(N2CCN(c3ccccn3)CC2)nc2ccccc12,10,-3,-3,0
Cc1ccc2[nH]c3nc(N/N=C/c4ccc(O)c(O)c4)nnc3c2c1,-4,-1,87*,-1
CCOc1ccc(C2Nc3ccccc3C(=O)N2c2ccc(F)c(Cl)c2)cc1 (configuration not stated),-46,-6,14,0
CC(C)COc1ccc(C(=O)NCCC(=O)O)cc1,8,1,22,0
CCNC(=O)N1c2ccc(OCC)cc2C(C)=CC1(C)C,-2,4,10,0
O=C(Cn1cnc2c(-c3ccc(F)cc3)csc2c1=O)NCc1ccccc1,49*,0,0,0
CCCCNCCOc1ccc(I)cc1,-8,0,0,0
COc1cc(NC(=O)c2ccc3nc(-c4c(C)nn(C)c4C)sc3c2)cc(OC)c1OC,35*,-1,3,0
Cc1cccc(N2CCN(C(=O)COc3ccccc3)CC2)c1C,-8,1,-5,0
O=C(CNC(=S)N(Cc1ccccc1)Cc1cccnc1)NCc1ccccc1Cl,5,0,6,0
O=C(N1CCN(c2ccccn2)CC1)N1c2ccccc2Sc2ccccc21,51*,-1,0,1
Fc1ccccc1CSc1nnnn1-c1ccccc1F,-13,-1,21,2.3*
CCCn1c(NC(=O)c2cccc(S(=O)(=O)N(C)C(C)C)c2)nc2ccccc21,34*,3,13,0
CC(=O)c1c(C)[nH]c(C(=O)OCC(=O)Nc2ccc(Cl)cc2)c1C,12,2,-6,0
CC(C)(C)C1CCc2c(sc(NC(=O)c3cccc(Cl)c3)c2C(=O)O)C1 (configuration not stated),53*,-2,9,0
O=C(Cc1ccccc1)NC(c1ccccc1Cl)c1ccc2cccnc2c1O (configuration not stated),84*,1,16,-2
CC(C)c1ccc2oc(-c3ccc(NC(=O)COc4ccccc4)cc3)nc2c1,69*,-1,-3,0
COc1cc(C2CC(=O)c3c(ccc4ccccc34)N2)ccc1O (configuration not stated),8,0,-7,0
O=C(Nc1ccc([N+](=O)[O-])cc1)C1CCC(N2C(=O)C3C4CCC(C4)C3C2=O)CC1 (configuration not stated),5,1,8,0
COC(=O)c1c(C)oc2c1cc(NS(=O)(=O)c1ccc(Br)cc1)c1ccccc12,4,0,6,0
Nc1nc(-c2ccccc2)cc(N2CCCC2)n1,45*,0,18,0
